Experimental data: PubChem BioAssay AID624117 (National Center for Advancing Translational Sciences (NCATS), 2012)
Results filed as inconclusive are left out. Values without a mark were called inactive. Activity calls are given as the source filed them. Calls come from the whole dose curve; as a rule, active = well fitted curve in the direction sought with a large enough effect; inconclusive = small, poorly fitted or top-dose-only effect, or another doubt; inactive = no such curve, though single readings can be large or run the other way.

experiment: qHTS Assay for Rab9 Promoter Activators: Hit Validation Using Renilla Luciferase Read-Out; conditions: Huh7 NPC1 promoter Renilla luciferase reporter, 24 h; series mostly up to 76.9 µM; activation (negative = inhibition): at the top concentration; for activation (negative = inhibition): % of control where 0% means no effect
Excerpt: Niemann Pick Type C (NPC) is a rare neurodegenerative lipidosis that is characterized by lipid storage in the endosomal/lysosomal system. Treatment modalities for this devastating disease are currently non-existent due to the severe obstacles associated with accessing the central nervous system with proteins or genes. The majority of mutations causing NPC disease are missense mutations that are distributed throughout the length of the NPC1 protein, with the most prevalent being the I1061T allele. Although NPC1 mutant proteins may be functional, they are typically trapped in the ER due to misfolding. […] We have developed and optimized a cell based renilla luciferase reporter assay in 1536 well format for the identification of up-regulators of the mutant NPC1 promoter. This assay presents data on the validation of hits from the primary screen, which used a firefly luciferase read-out. NIH Chemical Genomics Center [NCGC] NIH Molecular Libraries Probe Production centers Network [MLPCN] MLPCN Grant: MH089375 Assay Submitter (PI): Yiannis A. Ioannou
Huh7 cells stably expressing NPC promoter-luciferase will be seeded at 1,500 cells/well in 5 uL in 1,536-well white opaque plates with 23 nL/well of compound in DMSO solution. The assay plates will be incubated at 37 deg C for 24 hours, after which 3 uL/well BriteLite plus luciferase detection reagent mixture (Perkin Elmer) will be added. Luminescence signal will be measured in a ViewLux plate reader (Perkin Elmer) after a 10 minute incubation at the room temperature.
Potency is the fitted concentration of half-maximal effect.

SMILES | activation (negative = inhibition) | Potency
Cc1ccc(C(=O)c2cn[nH]c2-c2ccccc2O)cc1 | -8.79% | –
CCCC(C)NC(=O)c1ccc(OCc2ccc(Cl)cc2)c(OC)c1 (stereo not given) | -10.1% | –
Cc1cc(C)c2c(N)c(C(=O)Nc3ccc([N+](=O)[O-])cc3)sc2n1 | -1.64% | –
Cc1cccc(N2CCN(C(=S)c3ccccc3)CC2)c1 | 1.13% | –
Cc1noc(/C=C/N(C)C)c1S(=O)(=O)N1CCCC(C(=O)N2CCCCC2)C1 (stereo not given) | -7.89% | –
CCN(CC(=O)N(CC(C)C)c1c(N)n(CC(C)C)c(=O)[nH]c1=O)Cc1nc2ccccc2c(=O)[nH]1 | -6.08% | –
COc1ccc(NC(=O)CCCN2C(=O)C(c3ccccc3)Oc3cccnc32)cc1OC (stereo not given) | -6% | –
O=C(CCCN1C(=O)C(c2ccccc2)Oc2cccnc21)Nc1ccccc1Cl (stereo not given) | 3.99% | –
COc1ccc(-c2nnc(SCC(=O)/C(C#N)=C(\C)N)o2)cc1 | 6.56% | –
COc1ccccc1NC(=S)NCc1ccc(Cl)cc1 | 1.13% | –
Cc1nc(-c2ccccn2)sc1C(=O)Nc1ccc(F)cc1F | -5.7% | –
COc1ccc(-n2c(N)c(C(=O)NCc3ccco3)sc2=S)cc1 | -2.97% | –
COc1ccc2oc(=O)c(C(=O)NC(C)c3ccccc3)cc2c1 (stereo not given) | 25.8% | –
Cc1cccc(NC(=O)CSc2nc3ccccc3o2)c1 | -11.1% | –
CC(=O)Nc1ccc(-c2csc(Nc3ncccn3)n2)cc1 | -9.77% | –
COc1ccc(/C=C\C(=O)c2c(O)ccc3c(C)cc(=O)oc23)cc1OC | -59.8% | –
CC1CCCN(S(=O)(=O)c2ccc(C(=O)Nc3nnc(-c4ccncc4)o3)cc2)C1 (stereo not given) | -97.9% | –
O=C(CCS(=O)(=O)c1ccccc1)Nc1ccc(-c2nc3ccccc3s2)cc1 | 1.79% | –
O=S(=O)(c1cccs1)N1CCN(c2ncccn2)CC1 | -5.33% | –
CC(C)(C)NC(=S)NNC(=O)c1ccc2ncccc2c1 | -57.9% | –

SMILES | activation (negative = inhibition) | Potency
COc1cccc(NC(=O)CN2C(=O)CSc3ccc(S(=O)(=O)N4CCC(C)CC4)cc32)c1 | -28.4% | –
O=C(CSc1nnc(-c2ccc([N+](=O)[O-])cc2)o1)Nc1ccccn1 | -4.19% | –
CC1CCc2sc(C(=O)NNC(=S)NC3CC3)cc2C1 (stereo not given) | -43.9% | –
CCOC(=O)c1cc2sccc2n1CC(=O)N1CCCc2ccccc21 | -5.06% | –
COc1ccc(C)cc1N(C(=O)CNC(=O)c1ccco1)C(C(=O)NC1CCCC1)c1cccnc1 (stereo not given) | 21.9% | –
CCCOP(=O)(c1ccc(N(C)C)cc1)C(O)c1cccnc1 (stereo not given) | -3.35% | –
CN(C)C(=O)[C@H]1C[C@H]1[C@@H](O)[C@H](CO)NC(=O)[C@H](COCc1ccccc1)NC(=O)OC(C)(C)C | -12% | –
Cc1ccc(NC(=O)Nc2cccc3ccccc23)cc1 | -3.27% | –
CC(Sc1ncnc2c1cnn2-c1ccccc1)C(=O)Nc1ccc(N2CCOCC2)cc1 (stereo not given) | -7.01% | –
COc1ccc(-c2cc(C(=O)Nc3ccccc3F)on2)cc1 | 1.74% | –
CCC(=O)N1c2ccccc2NC2=C(C(=O)CCC2)C1c1ccc(N(C)C)cc1 (stereo not given) | 4.45% | –
Cc1ccc(S(=O)(=O)N2CCN(c3cnn(C)c(=O)c3Cl)CC2)cc1 | -10.5% | –
CC(=O)Nc1ccc(NC(=O)COc2ncnc3ccccc23)cc1 | 5.67% | –
COc1ccc(C(c2nnnn2CCc2ccccc2)N2CCN(C3CCCC3)CC2)cc1 (stereo not given) | 0.128% | –
NNC(=O)c1cccc(S(=O)(=O)Nc2cc(Cl)ccc2Cl)c1 | 12.1% | –
CCOC(=O)CSc1nc2cc(C)ccc2cc1C#N | -50.3% | –
CC(=O)[C@@H]1[C@@H](C(=O)c2ccc(C)cc2)[C@]2(C(=O)Nc3ccccc32)[C@H]2C=Cc3cc(F)ccc3N12 | 2.81% | –
O=C(c1cccc(Oc2ccc([N+](=O)[O-])cc2)c1)N1CCOCC1 | -8.02% | –
CC(=O)c1c(C)[nH]c(C(=O)Nc2cccc(S(=O)(=O)N(C)C)c2)c1C | – | 26 µM (active)
CC(C)(C)C(=O)NC(=S)Nc1ccccc1F | 22.6% | –
